This is an account of results in PubChem BioAssay (EPA / NIEHS).

What all share (settings): mRNA level, 48 h; actives raise or lower the signal
Read-out in assay [1]: Nuclear factor NF-kappa-B p105 subunit (Homo sapiens) (UniProt P19838)
Briefly: LTEA_HepaRG_NFKB1: Life Technologies and Expression Analysis (LTEA) Assay for Nuclear Factor Kappa B Subunit 1 (NFKB1) using HepaRG (AID 2283521).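 Further: TaqMan qRT-PCR transcript normalised to ACTB GAPDH and POLR2A housekeeping genes.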 Put shortly: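 Human HepaRG cells receive eight half-log concentrations, highest 100 uM, for 48 h. NFKB1 expression is then quantified by qRT-PCR and analysed for up- or down-regulation relative to 0.5% DMSO vehicle.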

Read-out in assay [2]: Protein phosphatase 2A (PPP2R4), PTPA (gene 5524)
Put plainly: LTEA_HepaRG_PPP2R4: Life Technologies and Expression Analysis (LTEA) Assay for Protein phosphatase 2A (PPP2R4) using HepaRG (AID 2283522). Put shortly: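 Gene-expression endpoint in HepaRG hepatic cells: 48 h treatment across eight half-log concentrations up to 100 uM in 0.5% DMSO. PPP2R4 mRNA by qRT-PCR, normalized to three endogenous control genes.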

Read-out in assay [3]: Phosphatase and tensin (PTEN), PTEN (gene 5728)
Put plainly: LTEA_HepaRG_PTEN: Life Technologies and Expression Analysis (LTEA) Assay for Phosphatase and tensin (PTEN) using HepaRG (AID 2283523). Put shortly:
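HepaRG cells, 48 h after plating, exposed in duplicate for 48 h in serum-free induction medium to 8 half-log concentrations up to 100 uM (0.5% DMSO). PTEN mRNA by qRT-PCR, normalized to ACTB, GAPDH, POLR2A; bidirectional fit versus DMSO.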

Read-out in assay [4]: solute carrier (SLC22A1), SLC22A1 (gene 6580)
Put plainly: LTEA_HepaRG_SLC22A1: Life Technologies and Expression Analysis (LTEA) Assay for solute carrier (SLC22A1) using HepaRG (AID 2283524). The method in brief: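 Differentiated human HepaRG cells in serum-free induction medium, exposed 48 h in duplicate to 8-point half-log series from 100 µM top in 0.5% DMSO. SLC22A1 mRNA by TaqMan qRT-PCR normalized to ACTB, GAPDH, POLR2A; bidirectional fit versus DMSO.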

Read-out in assay [5]: Pyruvate Dehydrogenase Kinase 4 (PDK4), PDK4 (gene 5166)
Put plainly: LTEA_HepaRG_PDK4: Life Technologies and Expression Analysis (LTEA) Assay for Pyruvate Dehydrogenase Kinase 4 (PDK4) using HepaRG (AID 2283525). Put shortly:
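HepaRG cells plated 48 h, then switched to serum-free induction medium and exposed in duplicate for 48 h to 8 half-log concentrations from 100 uM in 0.5% DMSO. PDK4 mRNA measured by qRT-PCR, normalized to ACTB, GAPDH and POLR2A; bidirectional fit versus DMSO.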

Read-out in assay [6]: NAD(P)H dehydrogenase [quinone] 1 (NQO1), NQO1 (gene 1728)
Put plainly: LTEA_HepaRG_NQO1: Life Technologies and Expression Analysis (LTEA) Assay for NAD(P)H dehydrogenase [quinone] 1 (NQO1) using HepaRG (AID 2283526). The method in brief: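 Human HepaRG hepatic cells received chemicals for 48 h in serum-free induction medium with 0.5% DMSO, up to 100 uM. Expression was assessed by TaqMan qRT-PCR against housekeeping controls and fitted bidirectionally against DMSO.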

Read-out in assay [7]: Nuclear factor erythroid 2-related factor 2 (Homo sapiens) (UniProt Q16236)
Briefly: LTEA_HepaRG_NFE2L2: Life Technologies and Expression Analysis (LTEA) Assay for Nuclear factor erythroid 2-related factor 2 (NFE2L2) Transcription Factor using HepaRG (AID 2283527).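 On outcome: TaqMan qRT-PCR transcript level normalised to ACTB GAPDH and POLR2A housekeeping genes.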 The method in brief:
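Differentiated human HepaRG cells, serum-free induction medium, exposed 48 h in duplicate to eight half-log concentrations up to 100 uM in 0.5% DMSO. NFE2L2 mRNA by Fluidigm TaqMan qRT-PCR, normalised to ACTB, GAPDH, POLR2A; bidirectional change versus DMSO.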

Read-out in assay [8]: succinate dehydrogenase complex iron sulfur subunit B (SDHB), SDHB (gene 6390)
Put plainly: LTEA_HepaRG_SDHB: Life Technologies and Expression Analysis (LTEA) Assay for succinate dehydrogenase complex iron sulfur subunit B (SDHB) using HepaRG (AID 2283528). The method in brief:
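A human HepaRG culture in serum-free induction medium received test chemicals for 48 h over an eight-point range capped at 100 uM. SDHB expression change was quantified by qRT-PCR.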

Read-out in assay [9]: Signal transducer and activator of transcription 3 (Homo sapiens) (UniProt P40763)
Put plainly: LTEA_HepaRG_STAT3: Life Technologies and Expression Analysis (LTEA) Assay for Signal transducer and activator of transcription (STAT3) using HepaRG (AID 2283529). Put shortly: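 Differentiated HepaRG cells, serum-free induction medium, dosed 48 h in duplicate, 8 half-log concentrations from 100 uM in 0.5% DMSO. STAT3 mRNA by qRT-PCR, normalised to ACTB, GAPDH, POLR2A; bidirectional fit versus DMSO.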

Read-out in assay [10]: solute carrier (SLCO1B1), SLCO1B1 (gene 10599)
Briefly: LTEA_HepaRG_SLCO1B1: Life Technologies and Expression Analysis (LTEA) Assay for solute carrier (SLCO1B1) using HepaRG (AID 2283530). Put shortly: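 Gain or loss of SLCO1B1 mRNA is fitted against the 0.5% DMSO vehicle in human HepaRG liver cells treated 48 h at up to 100 uM in half-log steps. Expression comes from qRT-PCR normalized to endogenous controls.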

Read-out in assay [11]: sulfotransferase 2A1 (SULT2A1), SULT2A1 (gene 6822)
Briefly: LTEA_HepaRG_SULT2A1: Life Technologies and Expression Analysis (LTEA) Assay for sulfotransferase 2A1 (SULT2A1) using HepaRG (AID 2283531). Put shortly:
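Cells were plated and cultured 48 h, switched to serum-free induction medium, then dosed in duplicate for 48 h (8 concentrations, max 100 uM). RNA was isolated and SULT2A1 expression measured by qRT-PCR; gain or loss of signal fitted relative to DMSO.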

Read-out in assay [12]: Transforming Growth Factor (TGFB1), TGFB1 (gene 7040)
Briefly: LTEA_HepaRG_TGFB1: Life Technologies and Expression Analysis (LTEA) Assay for Transforming Growth Factor (TGFB1) Transporter using HepaRG (AID 2283533). The method in brief:
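Expression change of TGFB1 in human HepaRG cells is measured after a 48 h chemical exposure, up to 100 uM in 0.5% DMSO vehicle. Curves are fitted in both directions relative to the DMSO baseline.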

Read-out in the next assay: TIMP1, TIMP1 (gene 7076)
Put plainly: LTEA_HepaRG_TIMP1: Life Technologies and Expression Analysis (LTEA) Assay for TIMP1 using HepaRG (AID 2283534).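 Further: TaqMan qRT-PCR signal normalized to ACTB GAPDH and POLR2A housekeeping genes.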 Put shortly: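 We dosed human liver HepaRG cultures for 48 hours with up to 100 uM test chemical and measured TIMP1 expression by qRT-PCR. Activity in either direction is fitted relative to the 0.5% DMSO vehicle.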

Read-out in assay [13]: Tumor necrosis factor receptor 1 (TNFRSF1A), TNFRSF1A (gene 7132)
Put plainly: LTEA_HepaRG_TNFRSF1A: Life Technologies and Expression Analysis (LTEA) Assay for Tumor necrosis factor receptor 1 (TNFRSF1A) using HepaRG (AID 2283535). The method in brief: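 Expression of TNFRSF1A in human HepaRG liver cells was measured by qRT-PCR 48 h after chemical dosing (maximum 100 uM). Bidirectional curve fitting used 0.5% DMSO as baseline.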

Read-out in assay [14]: Thyroid Hormone Responsive (THRSP), THRSP (gene 7069)
Briefly: LTEA_HepaRG_THRSP: Life Technologies and Expression Analysis (LTEA) Assay for Thyroid Hormone Responsive (THRSP) using HepaRG (AID 2283536). The method in brief: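 Differentiated HepaRG cells treated 48 h in serum-free induction medium with 8 half-log concentrations up to 100 uM (0.5% DMSO), duplicates. THRSP mRNA by TaqMan qRT-PCR normalised to ACTB, GAPDH, POLR2A; bidirectional fit versus DMSO.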

Read-out in assay [15]: Cellular tumor antigen p53 (Homo sapiens) (UniProt P04637)
Put plainly: LTEA_HepaRG_TP53: Life Technologies and Expression Analysis (LTEA) Assay for Tumor Protein P53 (TP53) using HepaRG (AID 2283537). The method in brief: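 Gain or loss of TP53 mRNA signal is scored relative to 0.5% DMSO after 48 h chemical treatment of HepaRG liver cells, tested in duplicate at eight half-log concentrations up to 100 uM.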

Read-out in assay [16]: UDP glucuronosyltransferase (UGT1A1), UGT1A1 (gene 54658)
Put plainly: LTEA_HepaRG_UGT1A1: Life Technologies and Expression Analysis (LTEA) Assay for UDP glucuronosyltransferase (UGT1A1) using HepaRG (AID 2283538). The method in brief:
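Human liver HepaRG cultures receive test chemical for 48 h, up to 100 uM in 0.5% DMSO, with phenobarbital induction controls. UGT1A1 mRNA is measured by qRT-PCR and normalized to ACTB, GAPDH and POLR2A.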

Read-out in assay [17]: UDP glucuronosyltransferase (UGT1A6), UGT1A6 (gene 54578)
Put plainly: LTEA_HepaRG_UGT1A6: Life Technologies and Expression Analysis (LTEA) Assay for UDP glucuronosyltransferase (UGT1A6) using HepaRG (AID 2283539). Put shortly: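 Endpoint is UGT1A6 transcript induction or loss in a human liver cell line, quantified by TaqMan qRT-PCR 48 h after dosing. Concentrations ran from 100 uM downward in half-log steps in 0.5% DMSO; activity was fitted in both directions versus vehicle.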

Read-out in assay [18]: X-box binding protein 1 (XBP1), XBP1 (gene 7494)
Put plainly: LTEA_HepaRG_XBP1: Life Technologies and Expression Analysis (LTEA) Assay for X-box binding protein 1 (XBP1) using HepaRG (AID 2283540). Put shortly: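 Human HepaRG monolayers receive test chemical for 48 h across an eight-point half-log series starting at 100 uM. XBP1 mRNA gain or loss is scored against DMSO by qRT-PCR.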

Read-out in assay [19]: Transforming Growth Factor (TGFA), TGFA (gene 7039)
Briefly: LTEA_HepaRG_TGFA: Life Technologies and Expression Analysis (LTEA) Assay for Transforming Growth Factor (TGFA) using HepaRG (AID 2283532). Put shortly:
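Differentiated HepaRG cells exposed 48 hours in serum-free induction medium, 0.5% DMSO vehicle, 8-point half-log series from 100 uM, in duplicate. TGFA mRNA by TaqMan qRT-PCR, normalised to ACTB, GAPDH, POLR2A; bidirectional fit versus DMSO.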

SMILES strings stand for the structures. The source made the active and inactive calls. How the source made its calls: active means hit-call score of the fitted dose curve at least 0.9, where 1 is the maximum; inactive means score below 0.9.

Sequence of Signal transducer and activator of transcription 3 (Homo sapiens) (P40763 whole entry, looked up): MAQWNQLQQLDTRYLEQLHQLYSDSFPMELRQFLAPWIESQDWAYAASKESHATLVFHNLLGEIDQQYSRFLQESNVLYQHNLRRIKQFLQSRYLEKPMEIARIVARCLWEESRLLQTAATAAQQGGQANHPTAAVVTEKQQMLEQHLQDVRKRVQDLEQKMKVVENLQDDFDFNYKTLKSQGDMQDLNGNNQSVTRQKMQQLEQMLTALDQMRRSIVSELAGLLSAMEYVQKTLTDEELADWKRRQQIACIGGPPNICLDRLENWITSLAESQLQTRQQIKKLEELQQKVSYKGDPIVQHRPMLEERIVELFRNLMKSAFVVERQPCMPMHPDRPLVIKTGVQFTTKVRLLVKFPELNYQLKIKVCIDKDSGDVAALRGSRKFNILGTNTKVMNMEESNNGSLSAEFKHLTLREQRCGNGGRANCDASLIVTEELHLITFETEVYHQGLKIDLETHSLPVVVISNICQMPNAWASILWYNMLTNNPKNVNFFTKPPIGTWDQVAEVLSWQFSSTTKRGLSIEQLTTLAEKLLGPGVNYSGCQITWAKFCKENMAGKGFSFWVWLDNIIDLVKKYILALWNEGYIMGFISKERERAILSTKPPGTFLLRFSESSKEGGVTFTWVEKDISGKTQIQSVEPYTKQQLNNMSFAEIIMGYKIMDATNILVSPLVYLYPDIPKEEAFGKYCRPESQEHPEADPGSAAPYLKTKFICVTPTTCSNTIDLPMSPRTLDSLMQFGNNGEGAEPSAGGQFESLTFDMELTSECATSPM
Sequence of Nuclear factor NF-kappa-B p105 subunit (Homo sapiens) (P19838 whole entry, looked up): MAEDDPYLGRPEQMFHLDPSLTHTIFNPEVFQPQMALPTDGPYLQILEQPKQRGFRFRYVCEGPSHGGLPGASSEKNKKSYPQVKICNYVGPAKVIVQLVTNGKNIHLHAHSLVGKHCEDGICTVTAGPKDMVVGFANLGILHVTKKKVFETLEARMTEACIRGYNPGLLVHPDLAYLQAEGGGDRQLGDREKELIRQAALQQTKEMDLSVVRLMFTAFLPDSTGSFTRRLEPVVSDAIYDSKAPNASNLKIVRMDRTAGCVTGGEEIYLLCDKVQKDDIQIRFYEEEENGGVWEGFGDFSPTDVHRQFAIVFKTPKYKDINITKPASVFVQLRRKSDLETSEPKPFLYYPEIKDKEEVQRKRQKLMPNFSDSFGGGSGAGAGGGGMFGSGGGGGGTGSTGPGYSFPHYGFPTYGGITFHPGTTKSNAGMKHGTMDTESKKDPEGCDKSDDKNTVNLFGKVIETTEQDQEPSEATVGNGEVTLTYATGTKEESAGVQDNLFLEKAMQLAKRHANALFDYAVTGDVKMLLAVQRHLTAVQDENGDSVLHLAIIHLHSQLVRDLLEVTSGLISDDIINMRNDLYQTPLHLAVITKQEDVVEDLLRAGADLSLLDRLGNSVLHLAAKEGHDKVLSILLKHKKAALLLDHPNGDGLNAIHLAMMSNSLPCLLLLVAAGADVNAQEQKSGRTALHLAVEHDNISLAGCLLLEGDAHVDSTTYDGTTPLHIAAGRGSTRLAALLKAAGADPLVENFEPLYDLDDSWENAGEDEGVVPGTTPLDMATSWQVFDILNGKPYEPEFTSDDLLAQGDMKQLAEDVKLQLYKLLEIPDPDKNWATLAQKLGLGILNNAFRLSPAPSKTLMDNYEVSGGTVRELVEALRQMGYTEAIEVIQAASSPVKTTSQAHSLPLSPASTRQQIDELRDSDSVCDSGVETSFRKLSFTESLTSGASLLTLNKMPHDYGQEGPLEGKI
Sequence of Nuclear factor erythroid 2-related factor 2 (Homo sapiens) (Q16236 whole entry, looked up): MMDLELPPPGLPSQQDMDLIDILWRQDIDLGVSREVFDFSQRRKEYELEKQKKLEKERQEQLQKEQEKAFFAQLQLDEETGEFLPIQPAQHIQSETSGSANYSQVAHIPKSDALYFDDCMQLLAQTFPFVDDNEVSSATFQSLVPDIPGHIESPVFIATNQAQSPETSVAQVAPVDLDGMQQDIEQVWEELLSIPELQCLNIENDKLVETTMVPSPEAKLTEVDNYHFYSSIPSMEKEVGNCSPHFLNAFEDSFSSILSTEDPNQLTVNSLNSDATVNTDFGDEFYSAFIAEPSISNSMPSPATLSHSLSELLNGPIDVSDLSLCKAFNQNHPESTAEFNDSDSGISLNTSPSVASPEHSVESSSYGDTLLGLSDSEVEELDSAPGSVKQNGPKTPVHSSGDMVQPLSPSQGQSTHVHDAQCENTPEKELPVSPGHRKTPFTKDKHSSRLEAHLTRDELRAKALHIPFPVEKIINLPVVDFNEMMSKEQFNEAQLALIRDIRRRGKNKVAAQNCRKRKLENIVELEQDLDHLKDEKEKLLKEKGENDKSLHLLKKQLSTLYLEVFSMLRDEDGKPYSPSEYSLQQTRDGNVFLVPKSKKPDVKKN
Sequence of Cellular tumor antigen p53 (Homo sapiens) (P04637 whole entry, looked up): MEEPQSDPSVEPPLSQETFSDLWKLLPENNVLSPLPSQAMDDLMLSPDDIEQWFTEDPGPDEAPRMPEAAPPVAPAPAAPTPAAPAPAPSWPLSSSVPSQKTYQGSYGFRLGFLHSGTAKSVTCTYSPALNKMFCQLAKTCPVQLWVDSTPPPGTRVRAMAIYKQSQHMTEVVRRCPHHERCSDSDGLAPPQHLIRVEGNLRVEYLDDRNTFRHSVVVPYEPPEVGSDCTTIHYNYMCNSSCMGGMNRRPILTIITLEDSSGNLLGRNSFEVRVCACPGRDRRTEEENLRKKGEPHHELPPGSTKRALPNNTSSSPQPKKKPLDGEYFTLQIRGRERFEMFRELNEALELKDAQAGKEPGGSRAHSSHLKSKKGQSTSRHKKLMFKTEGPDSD

Usually AC50 stands for the midpoint of the concentration-response curve, whichever way the signal moves. In the case of `Cc1cc(CCN2CCN(c3nsc4ccccc34)CC2)cc2c1NC(=O)CC2(C)C`, the molecule was classed as inactive in [1], in assay [2], in assay [3], in assay [6], in assay [8] and in assay [9]. Also, the outcome with TIMP1, TIMP1 (gene 7076) is “inactive”; in assay [13], “inactive”; in assay [18], “inactive”. In addition, the AC50 is 84.8 µM (active) in [4]; 4.39 µM (active) in assay [5]; 50 µM (active) in assay [7]; 77.5 µM (active) in assay [10]; 85.8 µM (active) in assay [11]; 35.4 µM (active) in assay [12]. Further, the AC50 in assay [14] is 82 µM (active); in assay [15], 80.4 µM (active); in [16], 91.6 µM (active); in assay [17], 79.5 µM (active).

Take `CCC(=C(c1ccc(O)cc1)c1ccc(OCCN(C)C)cc1)c1ccccc1`: the molecule was classed as inactive in [1], in assay [2], in assay [3], in assay [5], in assay [6] and in assay [7]. Besides, the outcome in assay [8] was “inactive”; in assay [9], “inactive”; in assay [10], “inactive”; with TIMP1, TIMP1 (gene 7076), “inactive”; in assay [13], “inactive”; in [14], “inactive”. Further, the outcome in assay [16], in [17] and in assay [18] was inactive. Further, the AC50 was 93.4 µM (active) in assay [4], 85.5 µM (active) in assay [11] and 97.5 µM (active) in assay [12].

Take `c1ccc2c(c1)Cc1ccccc1-2`: the molecule was called inactive in assay [1], in assay [3], in assay [4], in assay [5], in [6] and in assay [7]. Moreover, the call in assay [8], in assay [9], in assay [10], in [11], in [19] and in assay [12] was inactive. The outcome was “inactive” with TIMP1, TIMP1 (gene 7076); “inactive” in assay [13]; “inactive” in assay [14]; “inactive” in assay [16]; “inactive” in assay [17]; “inactive” in [18].
